Results filed as inconclusive are left out. Entries that show only a call come without a potency. The source made the active and inactive calls. Calls come from the whole dose curve; as a rule, active = well fitted cell-killing curve with a large enough effect; inconclusive = small, poorly fitted or top-dose-only effect; inactive = flat fitted curve, though single readings scatter.
Assay: Quantitative highthroughput screen to assess conditional lethalithy of P12 Ichikawa cells grown in Human Plasma-Like Medium with dialyzed fetal bovine serum (HPLM+ds) (AID 1963879)
Details: ATP luminescence, 48 h; Potency: viability; series mostly up to 45.8 µM
Outline: (§1)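 Each medium arm—HPLM with 10% dialyzed FBS, or RPMI1640 with 5 mM glucose and 10% untreated or dialyzed FBS—was screened against an 11-point, 3-fold compound titration for 48 h at 37 °C, with CellTiter-Glo luminescence as endpoint.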
With `CO[C@H]1CCC(O[C@H]2C[C@H]([C@]3(C)CC[C@]4(C[C@H](O)[C@@H](C)[C@@H]([C@@H](C)C=C(C)C(=O)[C@H](C)C[C@H](C)C(=O)O)O4)O3)O[C@]3(O[C@@H]([C@H]4O[C@@](O)(CO)[C@H](C)C[C@H]4C)C[C@H]3C)[C@H]2C)O[C@H]1C` (some centres undefined) the Potency was 3.72 µM (active). In the case of `CC[C@@H]1[C@@H](C)O[C@@](O)([C@@H](C)[C@H](O)[C@H](C)[C@H]2OC(=O)C=CC=C[C@@H](C)[C@@H]([C@@H](C)[C@@H](O)[C@H](C)[C@@]3(O)C[C@H](O[C@H]4C[C@H](O)[C@H](O)[C@H](C)O4)[C@H](CC)[C@@H](C)O3)OC(=O)C=CC=C[C@@H]2C)C[C@H]1O[C@H]1C[C@H](O)[C@H](O)[C@H](C)O1`, the Potency is reported as 2.96 µM (active). With `CC(C)(O)C=CC(=O)[C@](C)(O)[C@H]1[C@H](O)C[C@]2(C)[C@@H]3CC=C4[C@@H](C=C(O)C(=O)C4(C)C)[C@]3(C)C(=O)C[C@@]12C` the Potency was 0.166 µM (active). With `CC(N[C@H]1C[C@H]1c1ccccc1)c1ccc2c(c1)OCCO2` (some centres undefined) the Potency was “inactive”. With `CCN1C[C@]2(OC(=O)c3ccccc3NC(C)=O)CC[C@H](OC)[C@@]34[C@H]5CC6[C@@H](OC)C[C@](O)(C(C[C@@H]23)[C@@H]14)[C@@]5(O)[C@@H]6OC` the Potency was “inactive”. In the case of `COC1(CS(=O)c2ccccc2)CCN(CCc2c[nH]c3ccc(F)cc23)CC1` (centres undefined), the Potency is reported as “inactive”. With `CC(=O)N(C)c1cccc(-c2ccnc3c(C(=O)c4cccs4)cnn23)c1` the Potency was “inactive”. With `C[C@H]([C@H](O)CCC(C)(C)O)[C@H]1CC[C@@]2(O)C3=CC(=O)[C@@H]4C[C@@H](O)[C@@H](O)C[C@]4(C)[C@@H]3CC[C@]12C` the Potency was “inactive”. In the case of `C[C@]12CC[C@H]3[C@@H](CCC4=CC(=O)CC[C@@]43C)[C@H]1CC[C@H]2OC(=O)CCC1CCCC1`, the Potency is reported as “inactive”. With `CCOC(=O)c1cncn1[C@H](C)c1ccccc1` the Potency was “inactive”. With `CC[C@H]1C=CC=CC[C@@H](C)[C@H](O)[C@@](C)(O)C(=O)[C@@H](C)[C@H](O)[C@@H](C)C(=O)[C@@H](C)[C@H](O)[C@@H](C)C=CC(=O)O[C@@H]2[C@@H](C)[C@H](CC1)O[C@]1(CC[C@H](C)[C@H](C[C@@H](C)O)O1)[C@H]2C` the Potency was 11.8 µM (active). In the case of `CC(C)[C@]12O[C@@H]1[C@@H]1O[C@]13[C@]1(O[C@H]1C[C@@H]1C4=C(CC[C@@]13C)C(=O)OC4)[C@H]2O`, the Potency is reported as 0.0012 µM (active). With `CC(=Cc1csc(C)n1)[C@@H]1C[C@H]2O[C@@H]2CCC[C@H](C)[C@@H](O)[C@@H](C)C(=O)C(C)(C)[C@@H](O)CC(=O)O1` the Potency was “inactive”. For `CC(=CCCC1=CCC(C2=CC(=O)OC2O)OC1O)CCC1=C(C)CCCC1(C)C` (centres undefined), the Potency was “inactive”. With `COc1cccc2c1[C@]13CCN(CC4CC4)[C@H](C2)[C@]1(OC)CCC(=O)C3` the Potency was “inactive”. With `CN(C)CCN(C)CCc1ccc(Cl)c(Cl)c1` the Potency was “inactive”. With `C[C@@H]1[C@H](O)[C@@H](C)C=CC=CCCC=CC=CC=CC=C[C@H](O[C@H]2O[C@@H](C)[C@H](O)[C@@H](N)[C@@H]2O)CC2O[C@](O)(C[C@@H](O)[C@H](O)CC[C@@H](O)C[C@@H](O)C[C@@H](O)CC(=O)O[C@H]1C)C[C@H](O)[C@H]2C(=O)O` the Potency was “inactive”. For `C[C@]12CC[C@H]3[C@@H](CCC4=CC(=O)CC[C@@]43C)[C@H]1CC[C@H]2O`, the Potency was “inactive”. With `CC(C)(C)[C@]1(O)C[C@@H]2OC(=O)C[C@@]23C(=O)O[C@@H]2OC(=O)[C@H](O)C213` (some centres undefined) the Potency was “inactive”. With `CCOC(=O)c1c(C(C#N)=CN)c2ccc(Cl)c(Cl)c2n1C` the Potency was “inactive”. With `COc1ccc(CC2NCCc3cc(OC)c(OC)cc32)cc1OC` (centres undefined) the Potency was “inactive”.

Assay: Quantitative highthroughput screen to assess conditional lethalithy of P12 Ichikawa cells grown in RPMI1640 with dialyzed fetal bovine serum (RPMI+ds) (AID 1963880)
Details: ATP luminescence, 48 h; Potency: P12-Ichikawa viability; series mostly up to 45.8 µM
Outline: as §1
In the case of `CC[C@@H]1[C@@H](C)O[C@@](O)([C@@H](C)[C@H](O)[C@H](C)[C@H]2OC(=O)C=CC=C[C@@H](C)[C@@H]([C@@H](C)[C@@H](O)[C@H](C)[C@@]3(O)C[C@H](O[C@H]4C[C@H](O)[C@H](O)[C@H](C)O4)[C@H](CC)[C@@H](C)O3)OC(=O)C=CC=C[C@@H]2C)C[C@H]1O[C@H]1C[C@H](O)[C@H](O)[C@H](C)O1`, the Potency is reported as 3.32 µM (active). In the case of `CC(C)(O)C=CC(=O)[C@](C)(O)[C@H]1[C@H](O)C[C@]2(C)[C@@H]3CC=C4[C@@H](C=C(O)C(=O)C4(C)C)[C@]3(C)C(=O)C[C@@]12C`, the Potency is reported as 0.166 µM (active). With `CC(N[C@H]1C[C@H]1c1ccccc1)c1ccc2c(c1)OCCO2` (some centres undefined) the Potency was “inactive”. In the case of `CC1=C2C[C@@H]3[C@@H](CC=C4C[C@@H](O)CC[C@@]43C)[C@@H]2CC[C@]12O[C@H]1C[C@H](C)CN[C@H]1[C@H]2C`, the Potency is reported as “inactive”. In the case of `C[C@]12CC[C@H](O)CC1=CC[C@H]1[C@H]3CCC(=O)[C@@]3(C)CC[C@@H]12`, the Potency is reported as “inactive”. With `CC(=O)N(C)c1cccc(-c2ccnc3c(C(=O)c4cccs4)cnn23)c1` the Potency was “inactive”. With `C[C@H]([C@H](O)CCC(C)(C)O)[C@H]1CC[C@@]2(O)C3=CC(=O)[C@@H]4C[C@@H](O)[C@@H](O)C[C@]4(C)[C@@H]3CC[C@]12C` the Potency was “inactive”. In the case of `CCOC(=O)c1cncn1[C@H](C)c1ccccc1`, the Potency is reported as “inactive”. In the case of `CC[C@H]1C=CC=CC[C@@H](C)[C@H](O)[C@@](C)(O)C(=O)[C@@H](C)[C@H](O)[C@@H](C)C(=O)[C@@H](C)[C@H](O)[C@@H](C)C=CC(=O)O[C@@H]2[C@@H](C)[C@H](CC1)O[C@]1(CC[C@H](C)[C@H](C[C@@H](C)O)O1)[C@H]2C`, the Potency is reported as 5.26 µM (active). In the case of `CN(C)CCN(C)CCc1ccc(Cl)c(Cl)c1`, the Potency is reported as “inactive”. With `C[C@@H]1[C@H](O)[C@@H](C)C=CC=CCCC=CC=CC=CC=C[C@H](O[C@H]2O[C@@H](C)[C@H](O)[C@@H](N)[C@@H]2O)CC2O[C@](O)(C[C@@H](O)[C@H](O)CC[C@@H](O)C[C@@H](O)C[C@@H](O)CC(=O)O[C@H]1C)C[C@H](O)[C@H]2C(=O)O` the Potency was “inactive”. In the case of `C[C@]12CC[C@H]3[C@@H](CCC4=CC(=O)CC[C@@]43C)[C@H]1CC[C@H]2O`, the Potency is reported as “inactive”. With `CCOC(=O)c1c(C(C#N)=CN)c2ccc(Cl)c(Cl)c2n1C` the Potency was “inactive”.

Source: PubChem BioAssay (NCATS)
Note: nearly all actives have a fitted effect of over 35% in size.
Potency is the fitted concentration of half-maximal effect.
